Results as given in PubChem BioAssay (EPA / NIEHS).
Values joined by “and” are separate entries in the source; they are usually repeats but may differ in a detail not shown here. Identical values can stand only once. More than one record can exist for a structure, and the calls need not agree. Active and inactive are the calls of the source. How the source made its calls: active means hit-call score of the fitted dose curve at least 0.9, where 1 is the maximum; inactive means score below 0.9.

Read-out: urokinase plasminogen activator (uPA), PLAU (gene 5328)
Experiment: BSK_KF3CT_uPA: BioMAP Diversity Plus: KF3CT Assay for urokinase plasminogen activator (uPA) Biomarker Activity (AID 2283075)
Conditions: primary human keratinocytes with fibroblasts; actives raise or lower the signal
Protocol: BSK_KF3CT is a cell-based, multiplexed-readout assay that uses keratinocytes and foreskin fibroblasts, a human skin primary cell co-culture, with measurements taken at 24 hours after chemical dosing in a 96-well plate.BSK_KF3CTA is an assay component measured in the BSK_KF3CT assay. It measures uPA antibody related to regulation of gene expression using ELISA technology.Data from the assay component BSK_KF3CTA was analyzed into 1 assay endpoint. This assay endpoint, BSK_KF3CTA, was analyzed with bidirectional fitting relative to DMSO as the negative control and baseline of activity. Using a type of binding reporter, gain or loss-of-signal activity can be used to understand changes in the signaling as they relate to the gene PLAU. Furthermore, this assay endpoint can be referred to as a primary readout, because this assay has produced multiple assay endpoints where this one serves a signaling function. To generalize the intended target to other relatable targets, this assay endpoint is annotated to the protease intended target family, where the subfamily is serine protease.
The levels of cell surface (or secreted, indicated by the prefix "s") biomarker endpoints were measured by ELISA. Overt cytotoxicity to cells in confluent adherent cultures (all systems other than the BT system) was assessed by measuring total protein levels using sulforhodamine B (SRB) staining in parallel cultures at the time of biomarker measurements, indicated as SRB endpoints. For proliferation assays for adherent cell types, individual cell types are cultured at sub-confluence and relative cell numbers quantified by SRB staining at time points optimized for each system (48 h: 3C and CASM3C systems; 72 h: BT and HDF3CGF systems; 96 h: SAg system). SRB was performed by staining cells with 0.1% SRB after fixation with 10% TCA and reading wells at 560 nm.Viability and proliferation of PBMC (T cells) was quantified by Alamar Blue reduction for the SAg and BT systems. For PBMC viability (referred to as PBMC Cytotoxicity within the assay endpoint names), cells were plated (75,000/well in a 96-well plate) and then chemical samples added for 1 h before addition of activators, SEB and TSST-1 (20 ng/mL final concentration each). Cells were incubated for 90 h. Then, Alamar Blue (20 uL/well) (Invitrogen, Cat DAL1100) was added for 6 h, and the plates were read with a fluorescence microplate reader at 546/580 nm (excitation/emission). For PBMC proliferation, cells were plated and activated as above but incubated for only 16 h prior to addition of Alamar Blue. Plates were read after 6 h.

Row | SMILES | outcome | AC50
1 | CCCN(CCC)c1c([N+](=O)[O-])cc(C(F)(F)F)cc1[N+](=O)[O-] | inactive | –
2 | CCOCN(C(=O)CCl)c1c(C)cccc1CC | inactive | –
3 | O=S1OCC2C(CO1)C1(Cl)C(Cl)=C(Cl)C2(Cl)C1(Cl)Cl (stereo not given) | – | 30.9 µM (active)
4 | O=C1c2ccccc2C(=O)N1SC(Cl)(Cl)Cl | inactive | –
5 | CCOc1nc(NC)nc(NC(=O)NS(=O)(=O)c2ccccc2C(=O)OC)n1 | – | 37 µM (active)
6 | Oc1cc(Cl)ccc1Oc1ccc(Cl)cc1Cl | – | 31 µM (active) [middle of 4 runs]
7 | O=[N+]([O-])/N=C1\NCCN1Cc1ccc(Cl)nc1 | inactive | –
8 | COC(=O)c1ccccc1CS(=O)(=O)NC(=O)Nc1nc(OC)cc(OC)n1 | inactive | –
9 | CNC(=O)Oc1cccc(N=CN(C)C)c1 | inactive | –
10 | O=C(O)CCCOc1ccc(Cl)cc1Cl | inactive | –
11 | CCc1ccc(C(=O)NN(C(=O)c2cc(C)cc(C)c2)C(C)(C)C)cc1 | inactive | –
12 | CC[C@H](C)[C@H]1O[C@]2(C=C[C@@H]1C)C[C@@H]1C[C@@H](C/C=C(\C)[C@@H](O[C@H]3C[C@H](OC)[C@@H](O[C@H]4C[C@H](OC)[C@@H](O)[C@H](C)O4)[C@H](C)O3)[C@@H](C)/C=C/C=C3\CO[C@@H]4[C@H](O)C(C)=C[C@@H](C(=O)O1)[C@]34O)O2 (tested in a mixture with another compound) | – | 15.5 µM (active)
13 | C#CCN1C(=O)COc2cc(F)c(N3C(=O)C4=C(CCCC4)C3=O)cc21 | inactive | –
14 | CN1CSC(=S)N(C)C1 | inactive | –
15 | COP(=S)(OC)Oc1ccc([N+](=O)[O-])cc1 | inactive | –
16 | O=C(Nc1ccccc1)Nc1cnns1 | inactive | –
17 | CCOC1Oc2ccc(OS(C)(=O)=O)cc2C1(C)C (stereo not given) | inactive | –
18 | O=S(=O)(O)C(F)(F)C(F)(F)C(F)(F)C(F)(F)C(F)(F)C(F)(F)C(F)(F)C(F)(F)F | inactive | 35.6 µM (active) and 30.4 µM (active)
19 | O=[N+]([O-])c1c(Cl)c(Cl)c(Cl)c(Cl)c1Cl | – | 31 µM (active)
20 | CC(C)N(C(=O)COc1nnc(C(F)(F)F)s1)c1ccc(F)cc1 | inactive | –

Row | SMILES | outcome | AC50
21 | N#Cc1c(Cl)c(Cl)c(Cl)c(C#N)c1Cl | – | 1.66 µM (active)
22 | CC1(C)C(C=C(Cl)Cl)C1C(=O)OC(C#N)c1ccc(F)c(Oc2ccccc2)c1 (stereo not given) | inactive | –
23 | CCS(=O)(=O)c1cccnc1S(=O)(=O)NC(=O)Nc1nc(OC)cc(OC)n1 | inactive | –
24 | CCN(CC)C(=O)SCc1ccc(Cl)cc1 | inactive | –
25 | C[C@H]1[C@H](c2ccc(Cl)cc2)SC(=O)N1C(=O)NC1CCCCC1 | inactive | –
26 | CCC(C)Nc1c([N+](=O)[O-])cc(C(C)(C)C)cc1[N+](=O)[O-] (stereo not given) | inactive | –
27 | COP(=O)(OC)OC=C(Cl)Cl | inactive | –
28 | CC(C)OC(=O)Nc1cccc(Cl)c1 | inactive | –
29 | N#CN | inactive | –
30 | COc1nn(CSP(=S)(OC)OC)c(=O)s1 | inactive | –
31 | CC1(c2ccc(Oc3ccccc3)cc2)OC(=O)N(Nc2ccccc2)C1=O (stereo not given) | inactive | –
32 | CNC(=O)CSP(=S)(OC)OC | inactive | –
33 | O=C(NC(=O)c1c(F)cccc1F)Nc1ccc(OC(F)(F)C(F)OC(F)(F)F)c(Cl)c1 (stereo not given) | inactive | –
34 | COC(=O)c1ccccc1S(=O)(=O)NC(=O)Nc1nc(C)nc(OC)n1 | inactive | –
35 | CC(C)(C)C(O)/C(=C\c1ccc(Cl)cc1Cl)n1cncn1 (stereo not given) | – | 32.2 µM (active)
36 | CCC(C)(C)C(=O)OC1=C(c2ccc(Cl)cc2Cl)C(=O)OC12CCCCC2 | – | 30.9 µM (active)
37 | OCCOc1ccccc1 | inactive | –
38 | COc1cc(OC)nc(NC(=O)NS(=O)(=O)c2cc(NC=O)ccc2C(=O)N(C)C)n1 | inactive | –
39 | CCCN(CCOc1c(Cl)cc(Cl)cc1Cl)C(=O)n1ccnc1 | inactive | –
